The source of these data is PubChem BioAssay (NCI).

Molecules are shown by their SMILES. The panel holds about 83,000 compounds, 20% with a hit somewhere; the sample as a whole holds those more often.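 Compound tested at a single concentration for 48 hours in 96-well plates; a percent growth value below 10 was scored as active.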 Unmarked numbers belong to inactive results. The source made the active and inactive calls.

Test systems include NCI/ADR-RES ovarian; T-47D breast; BT-549 breast; MDA-MB-435 melanoma; SW-620 colon; MCF7 breast; HCT-116 colon; HCC-2998 colon; KM12 colon.
Holding throughout (assay): NCI-60 one-dose screen, 48 h (100 = growth as untreated, 0 = no growth, -100 = all killed)
Details in all cases: 10 µM unless noted

As for `COc1ccc([As]=[As]c2ccc(OC)c(NCS(=O)(=O)O)c2)cc1NCS(=O)(=O)O` (stereo not given), the growth in the test on NCI/ADR-RES ovarian was 73.7%; with T-47D breast it was -41.9% (active); with BT-549 breast, -12.1% (active); in the test with MDA-MB-435 melanoma, 48.8%; with SW-620 colon, -1.05% (active); in the test on MCF7 breast it was -67.5% (active). For the same compound, the growth was -60.2% (active) in the test on HCT-116 colon, 57.5% in the test on HCC-2998 colon and 72.9% in the test on KM12 colon.
Consider `CC(C)CCC(=O)O[C@H]1CC[C@H]2[C@@H]3CCC4=CC(=O)CC[C@]4(C)[C@H]3CC[C@]12C`, for which the growth is 99% in the test with NCI/ADR-RES ovarian; 102% with T-47D breast; 104% with BT-549 breast; 96.6% in the test on MDA-MB-435 melanoma; 94.5% with SW-620 colon; 105% in the test with MCF7 breast. The growth in the test with HCT-116 colon is 99.8%; in the test with HCC-2998 colon, 105%; in the test with KM12 colon, 95.2%.
In the case of `CC(C)(N)Cc1ccccc1`, the growth is 111% in the test on NCI/ADR-RES ovarian; 107% with T-47D breast; 101% with BT-549 breast; 107% with MDA-MB-435 melanoma; 105% with SW-620 colon; 99.4% in the test with MCF7 breast. For the same compound, the growth was 101% with HCT-116 colon, 110% in the test with HCC-2998 colon and 105% in the test with KM12 colon.
`COC(=O)[C@H](Cc1ccccc1)NNC(=O)c1csc([C@@H](C[C@H](C(C)C)N(C)C(=O)[C@@H](NC(=O)[C@H]2CCCCN2C)C2CC2)OC(C)=O)n1`: the growth in the test on NCI/ADR-RES ovarian was 32.9%; in the test with T-47D breast, 37.7%; in the test on BT-549 breast it was -0.476% (active); in the test with MDA-MB-435 melanoma, -55.8% (active); in the test on SW-620 colon, 24.4%; in the test with MCF7 breast, 16.3%. Moreover, the growth is 1.19% (active) with HCT-116 colon, 10.8% with HCC-2998 colon and 5.13% (active) in the test with KM12 colon.
Turning to `CC1=C(CN)C2=C(C)C3(CC3)[C@@](C)(O)C(=O)C2=C1`, the growth is 93.8% in the test with NCI/ADR-RES ovarian; 88.6% with T-47D breast; 63.3% in the test with BT-549 breast; 97.9% with MDA-MB-435 melanoma; 90.7% in the test with SW-620 colon; 85.1% with MCF7 breast. Also, the growth in the test on HCT-116 colon is 90.4%; with HCC-2998 colon it was 92%; in the test on KM12 colon, 101%.
On to `COc1ccc2nc(NC(=O)COc3cc(/C=C\c4cc(OC)c(OC)c(OC)c4)ccc3OC)sc2c1`, for which the growth with NCI/ADR-RES ovarian is -5.38% (active); in the test on T-47D breast it was 19.9%; with BT-549 breast, 55.4%; in the test on MDA-MB-435 melanoma, -45.1% (active); with SW-620 colon, 25.5%; in the test on MCF7 breast, 16.9%. Further, the figures for the growth in the test with HCT-116 colon, in the test on HCC-2998 colon and in the test with KM12 colon were 12.6%, 45.5% and 16.8%, respectively.
With `C[C@@H]1O[C@@H](O[C@H]2C[C@@H](O)[C@]3(CO)C4C(CC[C@]3(O)C2)[C@@]2(O)CC[C@H](C3=CC(=O)OC3)[C@@]2(C)C[C@H]4O)[C@H](O)[C@H](O)[C@H]1O` (stereo not given in full), the growth is -61.5% (active) in the test with NCI/ADR-RES ovarian; -34.9% (active) with T-47D breast; -91% (active) in the test with BT-549 breast; -80.5% (active) with MDA-MB-435 melanoma; -76.9% (active) in the test with SW-620 colon; -48.1% (active) in the test on MCF7 breast. Moreover, the results for the growth in the test with HCT-116 colon, in the test on HCC-2998 colon and with KM12 colon were -94.5% (active), -89.4% (active) and -89.1% (active), respectively.
For the compound `CC1=C2[C@@H](CC1)[C@]1(C)O[C@@](C(C)C)(C[C@H]1O)[C@H]2OC(=O)C1CC1c1ccccc1` (stereo not given in full), the growth with NCI/ADR-RES ovarian is 77.4%; in the test on T-47D breast, 53.4%; in the test with BT-549 breast, 81.4%; with MDA-MB-435 melanoma, 98.4%; in the test with SW-620 colon it was 101%; in the test on MCF7 breast, 92.2%. For the same compound, the growth was 90.7% in the test with HCT-116 colon, 115% with HCC-2998 colon and 92% in the test on KM12 colon.
For the compound `CC1=C(CCCOC(=O)[C@H](N)CC(C)C)C2=C(C)C3(CC3)[C@@](C)(O)C(=O)C2=C1`, the growth was 3.96% (active) with NCI/ADR-RES ovarian; 5.21% (active) with T-47D breast; -9.68% (active) in the test on BT-549 breast; 69.8% in the test with MDA-MB-435 melanoma; 87.1% in the test with SW-620 colon; 37.8% in the test on MCF7 breast. For the same compound, the growth is 9.3% (active) in the test with HCT-116 colon, 0.215% (active) in the test with HCC-2998 colon and 79.8% with KM12 colon.
With `CCOP1(=O)CC(C)=C(Cl)C(P(=O)(OCC)OCC)C1` (stereo not given), the growth in the test on NCI/ADR-RES ovarian was 85.8%; in the test with T-47D breast, 96.4%; with BT-549 breast it was 112%; in the test with MDA-MB-435 melanoma, 114%; in the test with SW-620 colon, 97.3%; in the test with MCF7 breast, 99.7%. Also, the growth is 107% in the test on HCT-116 colon, 86.3% in the test on HCC-2998 colon and 114% in the test with KM12 colon.
